Screening data deposited in PubChem by several laboratories.
E coli WT exp = growth inhibitors of wild-type E. coli, primary screen, strain BW25113, expanded library, OD600; 98,000 tested, 0.15% active; OD600 absorbance; AID 710, 2007; growth inhibition, % at 100 µM;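 active means growth inhibition above about 50% at one test dose, limit read from the data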;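 further: growth measured after 20 h incubation at 37 °C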
TNAP act mid DEA = human TNAP enzyme activators, primary screen, biochemical, luminescent, intermediate phosphate acceptor level; purified TNAP, CDP-star luminescence, 100 mM DEA, 30 min; hits give high values; scale: 0 levamisole-inhibited, 1 vehicle-only enzyme; 64,000 tested, under 10 active; activation factor at 20 µM; Alkaline phosphatase, tissue-nonspecific isozyme (Homo sapiens), P05186;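 active means activation factor of at least 2 at 20 µM, relative to controls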
HePTP inh = inhibitors of human HePTP phosphatase, primary screen, biochemical, absorbance, leukemia target | Tyrosine-protein phosphatase non-receptor type 7 (Homo sapiens), P35236 | recombinant HePTP phosphatase activity, OD absorbance | inhibition, % at 20 µM | 110,000 tested, 0.64% active | AID 521, 2006; in the data active means inhibition above about 50%
Target sequence (P35236 whole entry, looked up): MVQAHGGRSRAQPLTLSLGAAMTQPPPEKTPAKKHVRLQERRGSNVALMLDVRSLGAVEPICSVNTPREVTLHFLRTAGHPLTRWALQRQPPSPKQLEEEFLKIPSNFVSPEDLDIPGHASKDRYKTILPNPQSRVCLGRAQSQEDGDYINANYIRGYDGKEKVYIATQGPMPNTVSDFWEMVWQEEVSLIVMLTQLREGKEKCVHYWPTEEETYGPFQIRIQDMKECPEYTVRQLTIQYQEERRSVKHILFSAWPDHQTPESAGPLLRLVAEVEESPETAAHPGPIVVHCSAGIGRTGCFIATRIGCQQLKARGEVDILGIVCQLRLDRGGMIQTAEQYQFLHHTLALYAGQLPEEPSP
PLAP activator = PLAP enzyme activators, biochemical, luminescence, HTS. 96,000 tested, 1.2% active. Alkaline phosphatase, placental type (Homo sapiens), P05187. activation fold at 20 µM. purified PLAP enzyme, luminescent substrate read-out; hits give high values. AID 696, 2007; in the data active means activation fold above about 2
Each line names hits and unclear results; the compound was inactive in the other large screens. In the library only some 1.3% were active in any assay of this set; here they are far more common.

Cc1ccc(-n2nnnc2SCC(=O)NNC(=O)c2ccco2)cc1C	PLAP activator 2.3 (no result: TNAP act mid DEA, HePTP inh)
O=C(O)CCN1C(=O)/C(=C/c2ccc(-c3ccccc3[N+](=O)[O-])o2)SC1=S	HePTP inh 70 (no result: E coli WT exp, TNAP act mid DEA, PLAP activator)
NC(N)=N/N=C/c1ccc(OCc2ccc(Cl)cc2)cc1	E coli WT exp 100 (no result: TNAP act mid DEA, HePTP inh)
Cc1cc(C)cc(OCC(=O)Nc2nonc2NC(=O)COc2cc(C)cc(C)c2)c1	PLAP activator 2.3
CC(Sc1nnc(N)s1)c1ccccc1 (configuration not stated)	none (no result: E coli WT exp, TNAP act mid DEA, PLAP activator)
COc1ccc(/C=C2\SC(=O)N(CCC(=O)N3CCOCC3)C2=O)cc1OC	HePTP inh 104 (no result: E coli WT exp, TNAP act mid DEA, PLAP activator)
Cc1nc2c(C(=O)N3CCN(C)CC3)cnn2c(C)c1Cc1ccc(Cl)cc1	PLAP activator 2.1 (no result: TNAP act mid DEA, HePTP inh)
CC(=O)Nc1ccc2c(c1)C1C=CCC1C(C(=O)O)N2 (configuration not stated)	HePTP inh 80 (no result: E coli WT exp, TNAP act mid DEA, PLAP activator)
CCN(CC(=O)Nc1cccc(Br)c1)Cc1nc2ccccc2c(=O)[nH]1	none (no result: TNAP act mid DEA, HePTP inh)
O=C(OC1CCCCC1)c1ccc2c(c1)C1C=CCC1C(C(=O)O)N2 (configuration not stated)	none (no result: HePTP inh)
CCOC(=O)Cc1csc(NC(=O)CN2C(=O)c3ccccc3S2(=O)=O)n1	PLAP activator 2.3
CC(=O)Nc1n[nH]c(-c2ccc(C)cc2)c1C	none (no result: E coli WT exp, TNAP act mid DEA, PLAP activator)
Cc1ccccc1-c1nc(CN2CCC(C(=O)NCCCN3CCCC3)CC2)c(C)o1	none
CCCCCn1c2nc3ccccc3nc2c2c(=O)n(CC(C)C)cnc21	none
CCN(Cc1nc2ccccc2c(=O)[nH]1)Cc1nc2cc(OC)c(OC)cc2c(=O)[nH]1	PLAP activator 2.2
CCN(CC(=O)NCc1ccc(F)cc1)Cc1nc2cc(Cl)ccc2c(=O)[nH]1	PLAP activator 2.7 (no result: TNAP act mid DEA, HePTP inh)
CCOC(=O)N1CCC(N(CCCOC)C(=O)Nc2ccc(CC)cc2)CC1	none
COc1ccc(OCCSc2ncn[nH]2)cc1	none (no result: TNAP act mid DEA, HePTP inh)
CC(C)(CO)NC(=O)NC12CC3CC(CC(C3)C1)C2	none (no result: E coli WT exp, TNAP act mid DEA, PLAP activator)
COC(=O)c1c(NC(=O)c2nc3ccccc3s2)sc2c1CCN(C(C)=O)C2	PLAP activator 2.1
O=C(CSc1nnc2c(n1)[nH]c1ccccc12)N1c2ccccc2Sc2ccccc21	none (no result: E coli WT exp, TNAP act mid DEA, PLAP activator)
COC(=O)Cc1[nH]nc2c1C(C1C=CCCC1)C(C#N)=C(N)O2 (configuration not stated)	PLAP activator 2
COc1cccc(NC(=O)NC2CCN(Cc3nnnn3Cc3ccc(F)cc3)CC2)c1	PLAP activator 2.1
CN(CC(=O)Nc1ccccc1Br)Cc1nc2ccccc2c(=O)[nH]1	PLAP activator 2.4 (no result: TNAP act mid DEA, HePTP inh)
CCN(CC)S(=O)(=O)c1ccc(Nc2ccc(-c3ccc4c(c3)OCCO4)nn2)cc1	none (no result: TNAP act mid DEA, HePTP inh)
COc1ccc2c(c1)C1C=CCC1C(C(=O)O)N2 (configuration not stated)	HePTP inh 102 (no result: E coli WT exp, TNAP act mid DEA, PLAP activator)
Brc1ccc2nc(N3CCNCC3)nc(-c3ccccc3)c2c1	none (no result: E coli WT exp, TNAP act mid DEA, PLAP activator)
COc1cc(C=C(C(C)=O)C(C)=O)ccc1O	none (no result: TNAP act mid DEA, HePTP inh)
CCN(CC(=O)Nc1ccc2c(c1)CCC2)Cc1nc2ccccc2c(=O)[nH]1	PLAP activator 2.6
Cc1ccc(C23CC4CC(CC(NC(=O)NC(C)(C)CO)(C4)C2)C3)cc1	PLAP activator 2.3 (no result: TNAP act mid DEA, HePTP inh)
COc1ccccc1/C=C1\SC(=S)N(c2ccc(Br)cc2)C1=O	none (no result: E coli WT exp, TNAP act mid DEA, PLAP activator)
CN(C)CCNc1oc(-c2cccc(Cl)c2)nc1C#N	none (no result: TNAP act mid DEA, HePTP inh)
Cc1ccccc1-c1nc(CN2CCC(C(=O)NCc3ccco3)CC2)c(C)o1	none
COc1cccc(-n2nnc3c(=O)n(Cc4cccc(C)c4)cnc32)c1	none (no result: E coli WT exp)
COc1ccc(OCCSc2n[nH]c(N)n2)cc1	PLAP activator 2.6 (no result: TNAP act mid DEA, HePTP inh)
COc1ccc(/C=N/NC(=O)c2cccc([N+](=O)[O-])c2)cc1OC(=O)c1ccccc1	none (no result: TNAP act mid DEA, HePTP inh)
COc1ccc(C)cc1NC(=O)CCC1CCCC1	HePTP inh 104 (no result: E coli WT exp, TNAP act mid DEA, PLAP activator)
COc1ccc2nc(SCc3nc(N)nc(Nc4ccccc4)n3)[nH]c2c1	PLAP activator 2.5
CCOC(=O)c1sc2c(c1C)c(=O)c(C(=O)OCC)cn2CC	none
Cc1csc(NC(=O)C(CC(C)C)NS(=O)(=O)c2ccc3c(c2)oc(=O)n3C)n1 (configuration not stated)	PLAP activator 2.3
Cc1ccccc1-c1nc(CN2CCC(C(=O)NCCCN3CC(C)CC(C)C3)CC2)c(C)o1 (configuration not stated)	PLAP activator 2
O=C(NCC1(c2ccccc2)CCOCC1)c1cccc(Br)c1	none (no result: E coli WT exp, TNAP act mid DEA, PLAP activator)
